Consider 25 molecules from PubChem BioAssay (Tox21).

Where “and” joins values, the source holds several entries; their conditions need not be identical. Equal entries are not always repeated. Records with an inconclusive call do not appear. Values without a mark were called inactive. Calls of active or inactive are those of the source. Unless noted, calls follow the shape of the dose curve; as a rule, active = well fitted curve in the direction sought with a large enough effect in the repeat runs; inconclusive = weak or mixed curves; inactive = no such curve, though single readings can be large; an effect the other way counts as inactive or inconclusive.

Assay [1] can be described thus: qHTS assay to identify small molecule antagonists of the estrogen related receptor (ERR) signaling pathway from Tox21 library - cell viability counter screen (AID 1224834). Also: % is scaled to controls: 0 for no effect and ±100 for the full control effect; nearly all actives have a fitted effect of over 30% in size. In outline: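 Seeded ERR cells were rested 6 h at 37 C/5% CO2 before compounds, positive and negative controls or DMSO were added. Incubation continued for 17.5 h, and viability was then quantified by CellTiter-Fluor fluorescence.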
(In general: qHTS replaces the single test concentration by a dilution series.)

Assay [2] concerns the target Luciferin 4-monooxygenase (Photinus pyralis) (UniProt P08659). In words: qHTS assay to identify small molecule inhibitors of firefly luciferase (AID 1224835). Also: nearly all actives have a fitted effect of over 25% in size. Also: potency is read from the fitted curve at half-maximal effect. As to activity change, negative = inhibition: series mostly up to about 120 µM; % is scaled to controls: 0 for no effect and ±100 for the full control effect. In outline: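 Biochemical qHTS: compounds run as interplate titrations against purified firefly enzyme, with D-luciferin and ATP each at its KM concentration. Light output recorded by CCD imaging.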
A short description of assay [3]: qHTS assay to identify small molecule agonists of the constitutive androstane receptor (CAR) signaling pathway - cell viability counter screen (AID 1224836). Also: nearly all actives have a fitted effect of over 45% in size. Also: potency is read from the fitted curve at half-maximal effect. As to viability change, negative = cytotoxic: series mostly up to about 92 µM; % is scaled to controls: 0 for no effect and ±100 for the full control effect. In outline:
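Cells were seeded and incubated 4 hrs. Compounds were added across 15 concentrations together with PK11195 at 0.75 uM final. Plates were incubated 23 hrs at 37 C. CellTiter-Fluor was added and fluorescence measured.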

The nature of assay [4]: qHTS assay to identify small molecule antagonists of the constitutive androstane receptor (CAR) signaling pathway - cell viability counter screen (AID 1224837). Also: series mostly up to about 92 µM; % is scaled to controls: 0 for no effect and ±100 for the full control effect; nearly all actives have a fitted effect of over 45% in size. In outline:
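To flag cytotoxic false antagonists, HepG2 hCAR/CYP2B6-2.2kb cells were treated 23 hr with 15-concentration compound series and 50 nM CITCO at 37 C/5% CO2; CellTiter-Fluor fluorescence was the measured end point.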

The target of assay [5] is Nuclear receptor subfamily 1 group I member 3 (Homo sapiens) (UniProt Q14994). Put plainly: qHTS assay to identify small molecule antagonists of the constitutive androstane receptor (CAR) signaling pathway (AID 1224838).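 Also: HepG2 cells stably expressing hCAR with CYP2B6 luciferase reporter stimulated by CITCO; % is scaled to controls: 0 for no effect and ±100 for the full control effect; nearly all actives have a fitted effect of over 40% in size.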 Summed up: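 Human hepatoma HepG2 cells expressing hCAR and a CYP2B6 promoter (2.2 kb) luciferase construct; compound titration (15 points) with 50 nM CITCO final, 24 h at 37 C/5% CO2; luminescence via ONE-Glo after 30 min at room temperature.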
Nuclear receptor subfamily 1 group I member 3 (Homo sapiens), sequence (Q14994 whole entry, looked up): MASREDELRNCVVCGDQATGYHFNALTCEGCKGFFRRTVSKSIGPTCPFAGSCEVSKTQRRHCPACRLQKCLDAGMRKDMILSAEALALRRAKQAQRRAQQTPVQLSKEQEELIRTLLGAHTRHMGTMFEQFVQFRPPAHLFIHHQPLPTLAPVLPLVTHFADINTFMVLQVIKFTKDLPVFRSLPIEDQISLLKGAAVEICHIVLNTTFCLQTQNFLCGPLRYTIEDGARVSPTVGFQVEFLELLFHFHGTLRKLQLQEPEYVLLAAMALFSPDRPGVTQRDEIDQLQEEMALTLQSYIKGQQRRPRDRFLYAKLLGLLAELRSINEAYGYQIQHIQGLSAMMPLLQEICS

For assay [6] the target is unchanged. Put plainly: qHTS assay to identify small molecule agonists of the constitutive androstane receptor (CAR) signaling pathway (AID 1224839). Also: nearly all actives have a fitted effect of over 15% in size. Also: potency is read from the fitted curve at half-maximal effect.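 As to activation: HepG2 cells stably carrying human CAR and a CYP2B6 luciferase reporter; series mostly up to about 92 µM; % is scaled to controls: 0 for no effect and ±100 for the full control effect.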 Summed up: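 Cells were plated and incubated 4 hrs, then dosed with compounds at 15 concentrations. PK11195 was added to 0.75 uM final. After 24 hrs at 37 C, luciferase luminescence was measured.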
The nature of assay [7]: qHTS assay to identify small molecule antagonists of the estrogen related receptor signaling pathway with the pleiotropic PPARgamma coactivator (PGC) from Tox21 10K library - cell viability counter screen (AID 1224840; active = well fitted cell-killing curve with a large enough effect in the repeat runs, not every such curve was filed as active; also: % is scaled to controls: 0 for no effect and ±100 for the full control effect; nearly all actives have a fitted effect of over 40% in size). Summed up:
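Seeded PGC/ERR cells (2,000/well, 6 h, 37 C/5% CO2) get compound by pin tool; 17.5 h incubation at 37 C; CellTiter-Fluor added, 30 min, fluorescence measured.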

Assay [8] can be described thus: qHTS assay to identify small molecule agonists of the estrogen related receptor signaling pathway with the pleiotropic PPARgamma coactivator (PGC) (AID 1224823). Also: potency is read from the fitted curve at half-maximal effect. Summed up: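 In this quantitative high-throughput screen, an 18 h, 37 C treatment of PGC/ERR cells with compounds in DMSO preceded a One-Glo luminescence read taken after 30 min at room temperature.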
The nature of assay [9]: qHTS assay to identify small molecule antagonists of the estrogen related receptor signaling pathway with the pleiotropic PPARgamma coactivator (PGC) from Tox21 10K library (AID 1224841; call rule not given here; also: series mostly up to about 92 µM; % is scaled to controls: 0 for no effect and ±100 for the full control effect; actives are mostly falling curves and most rising ones were filed inactive; nearly all actives have a fitted effect of over 50% in size). Summed up:
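Test chemicals dissolved in DMSO were applied to pre-incubated (6 h) PGC/ERR cells at 2,000 cells/well for an 18 h, 37 C treatment; reporter luminescence was then read using One-Glo.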

Assay [10] in a line: qHTS assay to identify small molecule agonists of the estrogen related receptor signaling pathway with the pleiotropic PPARgamma coactivator (PGC) from Tox21 10K library (AID 1224842). Also: nearly all actives have a fitted effect of over 15% in size. Also: potency is read from the fitted curve at half-maximal effect. As to activation: % is scaled to controls: 0 for no effect and ±100 for the full control effect. Summed up:
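PGC/ERR reporter cell line, 2,000 cells per well, incubated 6 h at 37 C before 23 nL compound in DMSO was added. After 18 h at 37 C, One-Glo luminescence read following 30 min at room temperature.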

Luciferin 4-monooxygenase (Photinus pyralis), sequence (P08659 whole entry, looked up): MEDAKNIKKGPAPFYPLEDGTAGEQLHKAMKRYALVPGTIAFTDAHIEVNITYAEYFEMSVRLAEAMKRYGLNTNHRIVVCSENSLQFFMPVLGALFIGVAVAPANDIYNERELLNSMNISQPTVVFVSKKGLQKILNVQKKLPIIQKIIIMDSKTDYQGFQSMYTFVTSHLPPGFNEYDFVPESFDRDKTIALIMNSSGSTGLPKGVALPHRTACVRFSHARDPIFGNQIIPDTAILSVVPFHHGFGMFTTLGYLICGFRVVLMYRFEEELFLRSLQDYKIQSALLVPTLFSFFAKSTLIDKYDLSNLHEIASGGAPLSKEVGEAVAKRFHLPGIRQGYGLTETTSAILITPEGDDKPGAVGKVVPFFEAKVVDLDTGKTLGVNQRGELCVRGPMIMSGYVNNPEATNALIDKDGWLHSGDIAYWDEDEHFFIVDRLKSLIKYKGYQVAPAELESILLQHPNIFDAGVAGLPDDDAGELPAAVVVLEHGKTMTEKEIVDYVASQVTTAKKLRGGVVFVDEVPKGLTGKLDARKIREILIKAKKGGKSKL

As to `CC(C)(CCl)c1ccccc1`, the Potency entry in [1], in assay [2], in [3], in [4], in assay [5] and in assay [6] was “inactive” each time. Also, the Potency result in assay [7] is “inactive”.
As to `Cc1oncc1C(=O)Nc1ccc(C(F)(F)F)cc1`, the Potency entry in assay [1], in [3], in assay [4], in assay [5] and in assay [7] was “inactive” throughout. The Potency in assay [2] is 39.9 µM (active); in assay [6], 770 nM (active) and 1.06 µM (active).
With `CC1CN(c2cc3c(cc2F)c(=O)c(C(=O)O)cn3-c2ccc(F)cc2F)CCN1` (configuration not stated), the viability change, negative = cytotoxic was 4.3% [at 8.39 µM] in assay [1] and -1.43% [at 8.39 µM] in assay [3]. Further, in assay [2], the activity change, negative = inhibition is 1.15% [at 10.5 µM]. Moreover, in [4], the activity change, negative = cytotoxicity is 6.26% [at 8.39 µM]. The activity, negative = inhibition in assay [5] is 9.29% [at 8.39 µM]. In addition, the activation in [6] is -1.5% [at 8.39 µM].
`COC(=O)Nc1nc2ccc(C(=O)c3cccs3)cc2[nH]1`: the Potency in [8] was 1.96 µM (active); in assay [2], 15.5 µM (active); in assay [3] it was 11.9 µM (active); in [10], 3.35 µM (active). Also, the Potency result in assay [5], in assay [7] and in assay [9] was “inactive” throughout.
Take `CC1=C(C=O)C(C)(C)CCC1`: the Potency entry in [1], in [2], in assay [3], in assay [4], in [5] and in assay [6] was “inactive” each time. In addition, the Potency result in [7] was “inactive”.
Turning to `COc1ccc(C(=O)c2cccc(O)c2)c(OC)c1`, the Potency result in assay [1], in assay [2], in assay [3], in [4], in assay [5] and in assay [6] was “inactive” throughout. In assay [7], the Potency result was “inactive”.
With `CCCCC(CC)COC(=O)COc1ccc(Cl)cc1C` (configuration not stated), the Potency result in assay [1], in assay [2], in assay [3], in assay [4], in assay [5] and in assay [6] was “inactive” in each case. The Potency result in assay [7] was “inactive”.
In the case of `O=C(C(=O)c1ccccc1)c1ccccc1`, the Potency entry in assay [1], in [2], in assay [3], in [4], in [5] and in [7] was “inactive” each time. Besides, the Potency entry in [9] and in assay [10] was “inactive” each time.
Turning to `CCCOc1ccc(S(=O)(=O)N2CCN(CC)CC2)cc1-c1nc2c(CC)n(Cc3ccccn3)nc2c(=O)[nH]1`, the Potency result in assay [1], in assay [2], in [3], in [4], in assay [5] and in [6] was “inactive” throughout. Moreover, the Potency result in assay [7], in assay [9] and in [10] was “inactive” throughout.
In the case of `CC1=CC(=O)CC(C)(C)C1(O)/C=C/C(C)=C\C(=O)O` (configuration not stated), the Potency result in assay [1], in assay [2], in assay [3], in assay [4], in assay [5] and in assay [6] was “inactive” throughout. Further, the Potency entry in [7], in assay [9] and in assay [10] was “inactive” throughout.
On to `CCN(Cc1cccc(S(=O)(=O)O)c1)c1ccc(C(=C2C=CC(=[N+](CC)Cc3cccc(S(=O)(=O)[O-])c3)C=C2)c2ccccc2)cc1`, for which the Potency result in assay [1], in assay [3], in assay [4], in [5], in [6] and in assay [7] was “inactive” throughout. Besides, the Potency result in assay [9] and in assay [10] was “inactive” each time. The Potency in [2] is 22.3 µM (active).
Turning to `COc1cc2[nH]c(=O)[nH]c(=O)c2cc1OC`, the Potency entry in assay [1], in [2], in assay [3], in [4], in [5] and in [6] was “inactive” in each case. Further, the Potency entry in [7], in [9] and in assay [10] was “inactive” throughout.
Regarding `CC(C)C(=O)O`, the Potency entry in assay [1], in assay [2], in assay [3], in [4], in assay [5] and in assay [6] was “inactive” each time. In assay [7], the Potency entry is “inactive”.
On to `CC1(C)O[C@@H]2C[C@H]3[C@@H]4CCC5=CC(=O)C=C[C@]5(C)[C@H]4[C@@H](O)C[C@]3(C)[C@]2(C(=O)CO)O1`, for which the Potency entry in assay [1], in assay [2], in [3], in assay [4], in assay [5] and in [6] was “inactive” each time. In addition, the Potency result in assay [7], in assay [9] and in [10] was “inactive” each time.
Consider `CCCCCCCCCCCCCCCCBr`, for which the results for the viability change, negative = cytotoxic in assay [1], in [3] and in [7] were 0.749% [at 19 µM], 0.618% [at 19 µM] and 7.8% [at 19 µM], respectively. Also, the activity change, negative = inhibition in assay [2] was 1.26% [at 23.6 µM]. Moreover, the activity change, negative = cytotoxicity in [4] was -0.0926% [at 19 µM]. Further, the values for the activity, negative = inhibition in [5] and in assay [9] were -0.414% [at 19 µM] and 36.1% [at 19 µM], respectively. In addition, the values for the activation in assay [6] and in [10] were -0.821% [at 19 µM] and 1.63% [at 19 µM], respectively.
In the case of `OCCSc1ccccc1`, the Potency entry in [1], in [2], in assay [3], in assay [4], in [5] and in [6] was “inactive” in each case. Also, the Potency entry in assay [7] is “inactive”.
On to `C1COCO1`, for which the Potency entry in assay [1], in assay [2], in [3], in [4], in assay [5] and in [6] was “inactive” throughout. For the same molecule, the Potency entry in assay [7], in assay [9] and in assay [10] was “inactive” in each case.
In the case of `CCCOCCOCCO`, the Potency entry in assay [1], in [2], in [3], in assay [4], in assay [5] and in assay [6] was “inactive” each time. The Potency result in assay [7] is “inactive”.
Consider `c1cnc2c(n1)CCCC2`, for which the Potency entry in assay [1], in assay [2], in assay [3], in assay [4], in assay [5] and in assay [6] was “inactive” each time. Moreover, the Potency entry in assay [7], in [9] and in assay [10] was “inactive” in each case.
Take `COC(OC)(C(=O)c1ccccc1)c1ccccc1`: the Potency result in [1], in assay [2], in assay [3], in assay [4], in [5] and in [7] was “inactive” each time. Besides, the Potency entry in [9] and in [10] was “inactive” each time. Moreover, in assay [6], the Potency was 15.3 µM (active).
With `Oc1cc(O)c(Cl)cc1Cl`, the Potency result in assay [1], in assay [2], in [3], in [4], in assay [5] and in assay [6] was “inactive” each time. Moreover, the Potency result in assay [9] and in [10] was “inactive” each time.
With `C=CC(C)(O)CCCC(C)CCCC(C)CCCC(C)C` (configuration not stated), the Potency entry in assay [1], in [2], in [3], in [4], in assay [5] and in assay [6] was “inactive” in each case. Moreover, the Potency entry in assay [7], in [9] and in [10] was “inactive” throughout.
With `CCCCC(CC)C(=O)OCCOCCOCCOCCOC(=O)C(CC)CCCC` (configuration not stated), the Potency entry in [1], in assay [2], in assay [3], in assay [4], in assay [5] and in assay [6] was “inactive” throughout. Besides, the Potency result in [7] and in assay [10] was “inactive” throughout.
For `Nc1c(I)cc(I)c(C(=O)N(CCC(=O)O)c2ccccc2)c1I`, the Potency entry in [1], in assay [2], in [3], in [4], in assay [5] and in [6] was “inactive” each time. In addition, the Potency entry in assay [7] is “inactive”.
Regarding `O=C(O)c1cccc(O)c1`, the Potency result in assay [1], in assay [2], in [3], in assay [4], in assay [5] and in [6] was “inactive” in each case. The Potency entry in assay [7] is “inactive”.
